Measurements from PubChem BioAssay (Tox21).
Records with an inconclusive call do not appear. Calls of active or inactive are those of the source. Unless noted, calls come from the whole dose curve; as a rule, active = well fitted curve in the direction sought with a large enough effect in the repeat runs; inconclusive = weak or mixed curves; inactive = no such curve, though single readings can be large; an effect the other way counts as inactive or inconclusive.

Legend:
[1] = qHTS assay to identify small molecule antagonists of the estrogen receptor beta (ER-beta) signaling pathway - cell viability counter screen (AID 1259382);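 note: HEK293T cells carrying ER-beta-UAS-bla reporter stimulated with estradiol; series mostly up to about 92 µM; nearly all actives have a fitted effect of over 55% in size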
How it was run: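 Luminescent ATP read-out (CellTiter-Glo, 30 min, RT) taken in the same wells as the bla reporter assay. HEK293T ER-beta-UAS-bla cells in 2% charcoal-stripped FBS were exposed to compounds with 1nM E2 for 16 hr at 37C.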

[2] = qHTS assay to identify small molecule agonists or antagonists of the thyroid stimulating hormone receptor (TSHR) signaling pathway - wild type cell line counter screen (AID 1259384; calls by dose curve)
How it was run: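 Wild-type Hek293 cells, 800/well, 18 h at 37C, then compound with Ro20-1724 for 30 min RT. cAMP by HTRF (cAMP-d2/anti-cAMP cryptate), 1 h RT, fluorescence read. 15 concentrations, triplicates.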

[3] = target: Thyrotropin receptor (Homo sapiens) (UniProt P16473); test: qHTS assay to identify small molecule antagonists of the thyroid stimulating hormone receptor (TSHR) signaling pathway (AID 1259385; calls by dose curve; note: nearly all actives have a fitted effect of over 20% in size)
How it was run: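 TSHR-HEK293 cells (800/well) plated 18 h, then compounds with Ro20-1724 and TSH at 1.5 ng/mL final, 30 min at room temperature. cAMP quantified by HTRF (cAMP-d2/anti-cAMP-cryptate, 1 h); 15 concentrations in triplicate.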

[4] = qHTS assay to identify small molecule agonists of the estrogen receptor alpha (ER-alpha) signaling pathway in the presence of an antagonist - cell viability counter screen (AID 1259386);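 note: series mostly up to about 92 µM; cells exposed to compounds for 22 h at 37 °C before the viability read; nearly all actives have a fitted effect of over 30% in size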
How it was run: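 Read-out: CellTiter-Fluor fluorescence after 1hr reagent incubation, measured in the same wells as the luciferase readout. VM7Luc4E2 cells were exposed to 15 compound concentrations with 10.0nM ICI-182,780 for 22hr at 37C.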

[5] = target: Progesterone receptor (Homo sapiens) (UniProt P06401); test: qHTS assay to identify small molecule agonists of the progesterone receptor (PR) signaling pathway (AID 1346784; calls by dose curve; note: nearly all actives have a fitted effect of over 30% in size)
How it was run: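 Agonist mode, quantitative HTS format in a HEK 293T line expressing a UAS-controlled beta-lactamase reporter; 16 hr compound exposure at 37C in 2% charcoal-stripped FBS, then LiveBLAzer B/G FRET fluorescence.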

[6] = target: Progesterone receptor (Homo sapiens) (UniProt P06401); test: qHTS assay to identify small molecule antagonists of the progesterone receptor (PR) signaling pathway (AID 1346795; active = well fitted inhibition curve with a large enough effect in the signal ratio in the repeat runs, not every such curve was filed as active; the % refers to the signal ratio)
How it was run: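 HEK293T PR-UAS-bla reporter cells in charcoal-stripped serum (2%) received compound after a 6 hr settling period, followed by R5020 agonist at 1 nM final; 16 hr incubation preceded the FRET substrate step and fluorescence measurement.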

[7] = qHTS assay to identify small molecule antagonists of the progesterone receptor (PR) signaling pathway - cell viability counter screen (AID 1346798); note: series mostly up to about 92 µM; nearly all actives have a fitted effect of over 50% in size
How it was run: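 Same-well multiplex: after 16 hr at 37C with compound and R5020 stimulation, HEK293T cells carrying a UAS-bla reporter received LiveBLAzer substrate (2 hr RT), then CellTiter-Glo (30 min RT) for luminescent viability.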

[8] = qHTS assay to identify small molecule agonists of the progesterone receptor (PR) signaling pathway - cell viability counter screen (AID 1346799; calls by dose curve; note: nearly all actives have a fitted effect of over 45% in size)
How it was run: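 Counter screen for cytotoxicity: compound-treated PR-UAS-bla HEK293T cells (16 hr, 37C, 5% CO2) were assayed with CellTiter-Glo, luminescence measured after 30 min at room temperature.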

[9] = qHTS assay to identify small molecule antagonists of the TGF-beta/Smad signaling pathway - cell viability counter screen (AID 1346824); note: nearly all actives have a fitted effect of over 50% in size
How it was run: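 SBE-bla HEK 293T cells, incubated overnight, then compound plus 0.25 ng/mL TGF-beta1 (stock added) for 5 hr at 37 C. Viability was read in the same wells by CellTiter-Glo luminescence after 30 min at room temperature.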

Measured: Potency

Sequence of Progesterone receptor (Homo sapiens) (P06401 whole entry, looked up): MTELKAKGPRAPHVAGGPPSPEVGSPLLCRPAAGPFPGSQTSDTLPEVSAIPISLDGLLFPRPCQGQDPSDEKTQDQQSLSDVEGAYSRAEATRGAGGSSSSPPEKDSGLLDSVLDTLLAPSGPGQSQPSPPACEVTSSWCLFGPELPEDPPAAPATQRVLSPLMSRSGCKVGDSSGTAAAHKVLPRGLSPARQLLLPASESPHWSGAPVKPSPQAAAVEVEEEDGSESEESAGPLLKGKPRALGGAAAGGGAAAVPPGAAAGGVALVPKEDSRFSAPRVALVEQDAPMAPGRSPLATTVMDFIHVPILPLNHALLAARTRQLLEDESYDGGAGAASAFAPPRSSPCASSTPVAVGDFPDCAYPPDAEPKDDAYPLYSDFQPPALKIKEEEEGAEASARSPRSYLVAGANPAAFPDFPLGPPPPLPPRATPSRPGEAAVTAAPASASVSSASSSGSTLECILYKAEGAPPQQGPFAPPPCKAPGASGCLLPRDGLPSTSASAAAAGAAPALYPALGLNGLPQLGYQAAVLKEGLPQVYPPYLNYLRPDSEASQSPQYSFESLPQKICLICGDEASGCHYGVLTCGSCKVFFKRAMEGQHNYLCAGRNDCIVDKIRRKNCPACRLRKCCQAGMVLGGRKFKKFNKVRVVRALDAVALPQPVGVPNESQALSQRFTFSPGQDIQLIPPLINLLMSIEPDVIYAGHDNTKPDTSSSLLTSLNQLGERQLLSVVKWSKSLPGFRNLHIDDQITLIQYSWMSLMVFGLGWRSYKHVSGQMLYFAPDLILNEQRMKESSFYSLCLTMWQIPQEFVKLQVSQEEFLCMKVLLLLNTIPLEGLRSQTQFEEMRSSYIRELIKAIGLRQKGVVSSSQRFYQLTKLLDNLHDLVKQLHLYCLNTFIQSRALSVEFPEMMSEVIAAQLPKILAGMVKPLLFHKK
Sequence of Thyrotropin receptor (Homo sapiens) (P16473 whole entry, looked up): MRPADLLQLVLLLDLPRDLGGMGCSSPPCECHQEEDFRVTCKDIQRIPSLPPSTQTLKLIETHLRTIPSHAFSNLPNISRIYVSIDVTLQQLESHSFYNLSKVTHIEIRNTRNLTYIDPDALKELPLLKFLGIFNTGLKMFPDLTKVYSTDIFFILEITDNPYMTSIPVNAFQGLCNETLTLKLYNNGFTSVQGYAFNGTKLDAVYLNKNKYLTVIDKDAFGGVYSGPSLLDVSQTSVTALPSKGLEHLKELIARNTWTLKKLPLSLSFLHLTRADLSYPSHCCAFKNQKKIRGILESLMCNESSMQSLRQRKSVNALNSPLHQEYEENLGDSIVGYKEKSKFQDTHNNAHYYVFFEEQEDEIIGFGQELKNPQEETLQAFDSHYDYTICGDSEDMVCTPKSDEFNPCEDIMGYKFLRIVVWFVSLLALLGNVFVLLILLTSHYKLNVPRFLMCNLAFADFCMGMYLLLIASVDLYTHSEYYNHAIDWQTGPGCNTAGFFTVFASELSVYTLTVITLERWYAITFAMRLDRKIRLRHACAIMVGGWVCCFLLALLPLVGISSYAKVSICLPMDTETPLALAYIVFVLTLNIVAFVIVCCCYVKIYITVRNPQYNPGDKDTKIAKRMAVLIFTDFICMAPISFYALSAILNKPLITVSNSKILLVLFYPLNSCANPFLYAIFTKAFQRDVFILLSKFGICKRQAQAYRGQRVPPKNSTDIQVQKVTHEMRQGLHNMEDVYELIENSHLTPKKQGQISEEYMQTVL

CC(=O)OC(C)=O
inactive: all assays above

CC(Oc1cc(Cl)ccc1Cl)C(=O)O (stereo unspecified)
not listed: [2] | [3]
inactive: all other assays above

Cc1cccc(Cl)c1
not listed: [5] | [7]
inactive: all other assays above

CN1CCOC(c2ccccc2)c2ccccc2C1 (stereo unspecified)
not listed: [2]
inactive: all other assays above

COS(=O)(=O)O
not listed: [5]
inactive: all other assays above

Cc1ccc(C)c([N+](=O)[O-])c1
not listed: [2] | [5] | [6]
inactive: all other assays above

Cc1ccc(C(C)NC(=O)[C@@H](NC(=O)OC(C)C)C(C)C)cc1 (stereo partly specified)
not listed: [6]
inactive: all other assays above

C=Cc1ccc(C(C)(C)C)cc1
not listed: [2] | [6]
inactive: all other assays above

CO[Si](CCCn1c(=O)n(CCC[Si](OC)(OC)OC)c(=O)n(CCC[Si](OC)(OC)OC)c1=O)(OC)OC
not listed: [5]
inactive: all other assays above

c1ccc2c(CC3=NCCN3)cccc2c1
not listed: [3]
inactive: all other assays above
